Screens deposited in PubChem BioAssay by National Center for Advancing Translational Sciences (NCATS).
RECQ1 inh = RECQ1 (human) helicase inhibition; 0.54% of 240,000 active; P46063; AID 2549; Potency, µM (highest dose often 57.3 µM), for the others: top-dose activity, negative = inhibition, actives largely listed as inhibitors; RECQ1 DNA unwinding, red fluorescence kinetic read;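 also: plate controls were vehicle for no effect and no enzyme for full effect; nearly all actives have a fitted effect of over 30% in size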
Target sequence (P46063 whole entry, looked up): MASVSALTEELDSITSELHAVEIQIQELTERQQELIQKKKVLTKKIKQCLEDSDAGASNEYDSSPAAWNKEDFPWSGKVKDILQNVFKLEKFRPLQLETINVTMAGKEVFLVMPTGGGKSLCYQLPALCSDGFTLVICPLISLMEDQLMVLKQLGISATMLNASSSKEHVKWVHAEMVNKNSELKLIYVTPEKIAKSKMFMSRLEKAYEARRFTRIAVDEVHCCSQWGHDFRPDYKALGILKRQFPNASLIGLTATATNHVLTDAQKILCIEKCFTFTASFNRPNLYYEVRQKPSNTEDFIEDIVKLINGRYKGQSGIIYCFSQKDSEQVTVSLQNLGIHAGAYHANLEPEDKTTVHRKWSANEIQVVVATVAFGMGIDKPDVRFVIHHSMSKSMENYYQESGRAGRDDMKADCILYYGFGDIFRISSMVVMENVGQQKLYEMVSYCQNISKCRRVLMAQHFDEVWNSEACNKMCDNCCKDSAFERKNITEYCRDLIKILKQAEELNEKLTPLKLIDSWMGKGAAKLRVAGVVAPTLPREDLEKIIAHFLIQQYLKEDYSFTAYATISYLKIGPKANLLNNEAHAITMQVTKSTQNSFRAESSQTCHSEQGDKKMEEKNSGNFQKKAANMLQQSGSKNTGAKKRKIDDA
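50 nM RECQ1T1 preincubated 15 min with compound in Tris pH 8.0 buffer with MgCl2, DTT, Tween-20 and 2.5 ug/ml poly(dI-dC); started with 200 nM TAMRA/BHQ-2 forked duplex and 2 mM ATP. Unwinding read as fluorescence (525/598 nm), two reads 2 h apart.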
GLS inhibitor = blocks human kidney-isoform glutaminase activity. Potency, µM (top dose mostly 45.5 µM), for inactives: top-dose activity change, negative = inhibition, most hits filed as inhibitors. AID 624170. GLS enzymatic activity, qHTS titration. O94925. 0.21% of 410,000 active
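hKGA in 45 mM KH2PO4 pH 8.2, 0.02% Tween-20 with pin-transferred compounds; 1 mM L-glutamine (stock) plus glutamate oxidase/HRP/Amplex Red coupling added. Fluorescence read initially and after 30 min at RT.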
BLM inh = inhibitors of human Bloom syndrome helicase BLM. P54132. recombinant BLM DNA unwinding, fluorescence dequenching. Potency, µM (doses to about 56.1 µM), inactives show at the highest dose activity change, negative = inhibition, actives largely listed as inhibitors. 0.2% of 350,000 active. AID 2528;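 also: plate controls were vehicle for no effect and no enzyme for full effect; nearly all actives have a fitted effect of over 35% in size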
Tb PGK inh = inhibitors of T. brucei phosphoglycerate kinase; PGK/GAPDH coupled, Kinase-Glo luminescence, 60 min; 0.043% of 380,000 active; Potency, µM (highest dose often 57.5 µM), for inactives: top-dose activity change, negative = inhibition, most hits filed as inhibitors; AID 602233; also: nearly all actives have a fitted effect of over 60% in size
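Recombinant glycosomal PGK reaction used 1,3-bisphosphoglycerate generated in-well by GAPDH (100nM final) in 100mM TEA pH 7.6, 5mM MgCl2, 0.01% Tween-20. After 60 minutes at room temperature, ATP was read by Kinase-Glo Plus luminescence end-point.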
APEX1 inh = inhibitors of human APE1 endonuclease | recombinant APE1, TAMRA/BHQ-2 abasic DNA cleavage fluorescence | Potency, µM (series often up to 65.8 µM), inactives show at the highest dose activity change, negative = inhibition, usual class: inhibitors | 0.35% of 350,000 active | AID 2517;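 also: plate controls were vehicle for no effect and reference inhibitor for full effect; nearly all actives have a fitted effect of over 55% in size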
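Measures dequenching upon AP-site incision of a 5'-TAMRA/3'-BHQ-2 THF-containing duplex, 50 nM; human APE1 0.75 nM after 15 min room-temperature exposure to compound; kinetic three-point read at one-minute spacing.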
TDP1 inh = inhibitors of human tyrosyl-DNA phosphodiesterase TDP1 | recombinant TDP1, AlphaScreen DNA substrate cleavage | AID 485290 | 0.28% of 350,000 active | Q9NUW8 | Potency, µM (highest dose often 130 µM), without a hit: top-dose activity change, negative = inhibition, hits mostly inhibitors; also: nearly all actives have a fitted effect of over 40% in size
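Enzyme-compound mixtures sat 15 min at room temperature, followed by a 5 min reaction with 15 nM final substrate and 10 min with AlphaScreen beads. Recombinant human Tdp1 was used at 1 nM final.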
* marks the source's active call; other numbers are inactive results; i = inactive; ? = inconclusive; . = no result shown; ! = not active in a repeat; [ ] = remark or other dose. Rows were chosen to be rich in hits. Some 0.85% of all compounds tested hit in one or more screens of this group. Calls follow the shape of the dose curve; as a rule, active = well fitted curve in the direction sought with a large enough effect; inconclusive = small, poorly fitted or top-dose-only effect, or another doubt; inactive = no such curve, though single readings can be large; an effect the other way counts as inactive or inconclusive. Unless noted, % is scaled to controls: 0 for no effect and ±100 for the full control effect; potency is read from the fitted curve at half-maximal effect.

SMILES	RECQ1 inh	GLS inhibitor	BLM inh	Tb PGK inh	APEX1 inh	TDP1 inh
O=C1CC(=O)N(Cc2cccs2)C(=O)N1	i	-6%	0%	0%	-5%	-9%
COc1cccc(/C=N/Nc2nc(Nc3ccc([N+](=O)[O-])cc3)nc(N3CCCC3)n2)c1O	?	1%	28µM*	i	-12%	10%
CCC(=O)NC(c1cc(Cl)c2cccnc2c1O)c1cccn1C (configuration not stated)	.	.	.	.	.	2%
Oc1ccc(NCc2cccs2)cc1	.	11µM*	-3%	-4%	15%	2%
Cc1cc(C)cc(NC(=O)COC(=O)CCC2CCCC2)c1	.	2%	.	3%	-14%	-14%
CC[C@H](C)[C@H](NC(=O)CNC(=O)[C@H](CCCNC(=N)N)NC(=O)[C@H](CO)NC(=O)[C@H](C)NC(=O)[C@H](Cc1ccc(O)cc1)NC(=O)[C@H](Cc1c[nH]c2ccccc12)NC(=O)[C@H](C)NC(=O)[C@@H]1CCCN1C(=O)[C@H](CC(N)=O)NC(=O)[C@@H](NC(=O)[C@H](CC(=O)O)NC(=O)[C@@H]1CCCN1C(=O)[C@@H](N)[C@@H](C)O)[C@@H](C)CC)C(=O)N[C@@H](CCCNC(=N)N)C(=O)N1CCC[C@H]1C(=O)N[C@H](C(=O)NCC(=O)N[C@@H](CCCNC(=N)N)C(=O)N[C@@H](Cc1ccccc1)C(N)=O)C(C)C	-3%	.	-12%	.	13%	11%
O=C(CCS(=O)(=O)c1ccc(Br)cc1)NCc1ccc(F)cc1	.	?	0%	?	6%	50µM*
COc1ccc(N=Cc2cc(Cc3ccccc3Cl)cc([N+](=O)[O-])c2O)cc1OC	-3%	?	-1%	-12%	-2%	8%
O=[N+]([O-])c1ccc(Nc2nc(N/N=C/c3cccc(F)c3)nc(N3CCCC3)n2)cc1	0%	4%	4%	-9%	?	8%
CCN(CC)c1ccc(N)cc1	?	14%	.	-11%	4%	12%
O=P(O)(O)C(O)(Cc1cnc2ccccn12)P(=O)(O)O	.	2%	.	.	.	.
COc1cc(F)c(S(=O)(=O)N2CCN(S(=O)(=O)c3ccc4c(c3)OCCO4)CC2)c(F)c1	.	.	.	.	.	1%
COc1cc(/C=N\NC(=O)CNC(=O)C(c2ccccc2)c2ccccc2)ccc1O	1%	11µM*	-4%	1%	?	1%
COc1ccc(Cc2nnc(NN)[nH]c2=O)cc1OC	.	22µM*	0%	4%	-6%	.
O=C(O)c1c(-n2cccc2)sc2c1CCCC2	i	40%	0%	2%	3%	0%
CN(C)[C@@H]1C(=O)C(C(=O)NCN2CCCC2)=C(O)[C@@]2(O)C(=O)C3=C(O)c4c(O)cccc4[C@@](C)(O)C3CC12 (some centres not stated)	3.2µM*	.	14µM*	.	2.5µM*	0.71µM*
O=C(Cc1cccs1)N/N=C/C=C/c1ccco1	1%	2%	25µM*	-3%	16%	0%
O=C(CSc1n[nH]c(=O)[nH]c1=O)Nc1cccc(S(=O)(=O)N2CCOCC2)c1	5%	-3%	5%	-2%	-1%	-2%
Cc1ccc(/C=C2/Sc3ccc(C(=O)NCc4ccccn4)cc3NC2=O)cc1	.	18µM*	-12%	-6%	5%	32µM*
CCOc1cc(N2CCOCC2)c(OCC)cc1NC(=O)C(C)C	i	-14%	-2%	-4%	4%	6%
CN(C)c1ccc(O)c2c1CC1CC3[C@@H](N(C)C)C(=O)C(C(N)=O)C(=O)[C@]3(O)C(=O)C1C2=O (some centres not stated)	.	13%	.	-4%	39%	.
S=c1[nH]nc(-c2n[nH]c3c2CCC3)n1/N=C/C=C/c1ccco1	13µM*	?	-7%	-11%	?	.
COc1ccc2nc(N3C(=O)C(O)=C(C(=O)c4ccco4)C3c3ccccc3OC)sc2c1 (configuration not stated)	.	?	-12%	-1%	16%	8%
COc1ccc(S(=O)(=O)NCCC(=O)NC2CCCCC2C)cc1[N+](=O)[O-] (configuration not stated)	.	-14%	.	-14%	?	18µM*
O=C(O)C1C2C=CC3(O2)C1C(=O)N1c2ccccc2C2OCCC2C13 (configuration not stated)	0%	-12%	-5%	?	?	40µM*
SMILES	RECQ1 inh	GLS inhibitor	BLM inh	Tb PGK inh	APEX1 inh	TDP1 inh
O=C(CCCc1ccccc1)c1ccccc1	.	-6%	-8%	-9%	38%	35µM*
Cc1cccc(OCC(=O)NCC(=O)N=Nc2c(O)[nH]c3ccc([N+](=O)[O-])cc23)c1	.	3%	-22%	6%	6%	-11%
Cc1ccc(/C=N/NC(=O)Cc2ccc(Cl)cc2)c(O)c1	.	-8%	-18%	-7%	?	50µM*
Cc1nn(-c2ccccc2)c(C)c1C=O	-2%	-1%	-6%	-8%	-1%	5%
CC(=O)Nc1ccc(S(=O)(=O)NCCC(=O)OCC(=O)N2CCN(C(=O)c3ccco3)CC2)cc1	.	-3%	-8%	-7%	?	40µM*
CC(=O)c1cc2c(cc1O)OC(C)(C)C=C2	-6%	.	0%	.	16%	22µM*
Cc1ccc(NC(=O)CC2SC(=O)N(c3ccccc3)C2=O)cc1 (configuration not stated)	-4%	11µM*	2%	-10%	0%	10%
O=C[C@@H]1CCCN1C(=O)[C@@H]1CCCN1C(=O)OCc1ccccc1	1%	.	.	.	0%	4%
O=S(=O)(Nc1cc(O)cc2cccnc12)c1ccc(Br)s1	i	.	-29%	.	-3%	23%
COc1cc(/C=C2\SC(=S)N(Nc3ncc(C(F)(F)F)cc3Cl)C2=O)ccc1O	28µM*	?	-20%	-10%	?	9%
OC[C@@H](O)C(O)[C@H](O)[C@H](O)CO (some centres not stated)	-14%	.	1%	.	-3%	6%
O=c1c2c([N+](=O)[O-])cc([N+](=O)[O-])cc2sn1Cc1ccccc1	.	1.8µM*	-7%	-5%	-1%	.
OC[C@@H]1[C@@H](c2ccccc2)C(c2cccc(Cl)c2)=NN1c1ccccc1	32µM*	-7%	-11%[75.6 µM]	-4%	-13%	25µM*
CCCc1nc2c(=O)n(C)c(=O)nc-2n(C)n1	?	3%	2.8µM*	?	?	6%
Cc1ccccc1-c1nc2c(=O)n(C)c(=O)nc-2n(C)n1	.	.	.	.	.	2%
CN(C)C(=O)CNC(=O)Cc1ccccc1	.	-7%	.	.	.	.
